This is a sample that favours compounds with a hit; in the whole collection about 4% have one here.
Arbovirus inh: antivirals against arbovirus infection, primary screen, cell-based, full library, 10K replicate subset | arbovirus infection cell-based antiviral screen | inhibition, % at 10 µM | 0.37% of 200,000 active | AID 1251, 2008; in the data active means inhibition above about 30%
ROMK primary: ROMK potassium channel modulators, primary screen, cell-based, thallium flux, MLSMR library | ATP-sensitive inward rectifier potassium channel 1 (Homo sapiens), P48048 | 2% of 130,000 active | B-score at 10 µM | Tet-inducible ROMK, thallium flux fluorescence; actives lie on both sides;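 active means signal ratio slope over the read window, or its plate-corrected B-score, at least 3 SD from the plate mean, either direction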;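 further: B-score of the F/F0 ratio slope over 7 to 12 s after thallium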
Target sequence (P48048 whole entry, looked up): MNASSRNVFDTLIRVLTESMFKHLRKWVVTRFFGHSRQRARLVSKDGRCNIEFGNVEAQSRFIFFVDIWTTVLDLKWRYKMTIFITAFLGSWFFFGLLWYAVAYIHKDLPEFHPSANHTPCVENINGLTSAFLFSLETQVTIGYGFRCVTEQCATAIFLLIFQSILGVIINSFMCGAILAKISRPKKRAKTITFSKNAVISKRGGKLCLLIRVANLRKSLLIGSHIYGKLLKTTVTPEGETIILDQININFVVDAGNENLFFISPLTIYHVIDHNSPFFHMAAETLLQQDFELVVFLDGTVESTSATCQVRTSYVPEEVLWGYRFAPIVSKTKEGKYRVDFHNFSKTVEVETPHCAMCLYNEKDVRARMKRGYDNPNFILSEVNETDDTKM
HSV augment: enhancers of HSV replication in host cells, fold increase, host cell viability | HSV replication augmentation in cells | maximum fold increase | 0.005% of 220,000 active; in the data active means maximum fold increase above about 1.5; inconclusive means no clear call, values can overlap the other calls; tested in PC3 cells
Measles CPE: compounds protecting cells from measles virus cytopathic effect, primary screen, measles RdRp inhibitor project, single point, MLSMR library, absorbance. AID 841, 2007. 1.5% of 140,000 active. protection (pct of control), % at 4 µM. Measles virus-infected cells, CPE protection; in the data active means protection mostly above about 24%, no sharp cut-off; inactive means mostly below about 26%
KCC2 mod: KCC2 cotransporter modulators, thallium flux, primary screen, cell-based, HEK293 KCC2, FluoZin-2 fluorescence, MLSMR | Solute carrier family 12 member 5 (Homo sapiens), Q9H2X9 | KCC2 cells, thallium flux FluoZin-2 fluorescence | B-score of Tl+ flux slope (higher = more flux/activation; lower = inhibition) at 10 µM | 2.2% of 190,000 active;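 active means thallium flux slope and its plate-corrected score both differing from the plate sample mean at a set confidence after two filtering rounds, in either direction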;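 further: slope of fluorescence scaled to starting intensity during 10 to 20 s after thallium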
KCC2 secondary: KCC2 modulators in sodium-free buffer, confirmation, cell-based, HEK293 KCC2, thallium flux, secondary assay. shares compounds with KCC2 mod. FluoZin2 fluorescence; stronger effect = higher value. normalised thallium flux (F/F0 slope) at 10 µM. 15% of 3,700 active;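 active means thallium flux slope above the same plate's solvent-only control mean plus 3 SD; inconclusive means the two replicate wells disagree; inactive means no significant difference from solvent-only control wells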
KCC2 bumet counter: thallium flux persisting under bumetanide in KCC2 cells, confirmation, counter-screen for KCC2 modulator project, cell-based, HEK293 KCC2, FluoZin2, secondary assay 3; shares compounds with KCC2 mod; HEK293-KCC2 + bumetanide/ouabain; stronger effect = higher value; 49% of 3,700 active; AID 1714, 2009; normalized thallium flux at 10 µM;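 active means thallium entry rate above the same plate's blocked-transporter control wells by more than 3 SD; inconclusive means the two repeat wells disagree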;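 further: raw slope of fluorescence over initial fluorescence between 10 and 20 s after thallium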
KCC2 secondary2: KCC2 modulators without ouabain present, confirmation, cell-based, HEK293 KCC2, thallium flux, FluoZin2, secondary assay 2 | shares compounds with KCC2 mod | thallium flux FluoZin2 fluorescence; actives lie on both sides; F/F0 rise rate, 10–20 s post-thallium | normalized thallium flux at 10 µM | 23% of 3,700 active | AID 1715, 2009;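 active means thallium flux slope more than 3 SD above or below the plate's solvent-only control mean, mostly below; inconclusive means the two repeat wells disagreed; inactive means no significant shift from solvent-only controls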;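 further: raw slope with 0.1% DMSO as baseline and bumetanide as block control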
HEK293 Tl flux: thallium flux modulation in parental HEK cells, confirmation, counter-screen for KCC2 modulator project, cell-based, counterscreen 1. shares compounds with KCC2 mod. HEK293 parental cells, thallium flux FluoZin2, ouabain; baseline-ratio fluorescence slope, 10–20 s after thallium. thallium flux rate (normalised fluorescence) at 10 µM. 46% of 3,700 active. AID 1716, 2009;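 active means thallium flux rate significantly above the same plate's solvent-only control wells, beyond their mean plus 3 SD; inconclusive means the two replicate wells gave conflicting results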
KCC2 retest ouab: KCC2 inhibitors and activators, ouabain retest, confirmation, HEK-KCC2 cells | shares compounds with KCC2 mod | HEK293-KCC2, thallium flux FluoZin2 fluorescence; bidirectional: low = inhibitor, high = activator | 48% of 3,700 active | raw Tl+ flux slope (below DMSO = inhibition, above = activation) at 10 µM;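 active means thallium flux slope beyond 3 SD from same-plate DMSO control mean in most replicates, usually higher, sometimes lower; inconclusive means repeat tests gave conflicting results; inactive means no significant difference from controls in most replicates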;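 further: slope of initial-normalized fluorescence between seconds 10 and 20 after thallium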
HEK293 Tl flux2: native HEK Tl+ uptake effects, second counter-screen – HEK cells, counterscreen 2, counter-screen for KCC2 modulator project, confirmation | thallium flux slope at 10 µM | shares compounds with KCC2 mod | 33% of 3,700 active | HEK293 parental, thallium flux FluoZin-2 fluorescence slope | AID 1718, 2009;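 active means thallium flux slope above the same plate's solvent-control mean plus 3 SD in both duplicate wells; inconclusive means duplicate wells that disagreed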;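 further: run without ouabain in cells lacking the KCC2 cotransporter; slope of fluorescence scaled to its starting value between 10 and 20 s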
Numbers without * were called inactive; i = inactive; ? = inconclusive; . = not tested or not shown.

SMILES	Arbovirus inh	ROMK primary	HSV augment	Measles CPE	KCC2 mod	KCC2 secondary	KCC2 bumet counter	KCC2 secondary2	HEK293 Tl flux	KCC2 retest ouab	HEK293 Tl flux2
Cc1ccc(-n2c(-c3cccc(C)c3)n[nH]c2=S)cc1	6	.	i	22	5.8*	0.018	0.02*	0.031	0.014*	0.021*	0.017*
CCCn1c(SCC(=O)N2c3ccccc3CC2C)nnc1-c1ccco1 (centres undefined)	-7	0.87	i	11	-4.8*	0.0083	0.0044	0.035	?	0.018*	0.0094
Cc1ccc(-n2[nH]c(C)c(C=Nc3ccc(C)cn3)c2=O)cc1	-2	.	i	6	9.4*	0.011	0.02*	0.033	0.022*	?	0.014*
O=C(NC(=S)N1CCc2ccccc21)C1CCC1	5	-0.0029	i	.	14*	0.0082	0.025*	0.033	0.018*	?	0.016*
O=C(NCCC(=O)N1CCN(c2ncccn2)CC1)c1ccccc1Cl	7	0.99	i	3	0.65	.	.	.	.	.	.
CC(C)CC(=O)NC1(C(F)(F)F)C(=O)Nc2c1c(=O)n(C)c(=O)n2C (centres undefined)	0	0.95	i	4	-3.5*	0.0062	0.0051	0.033	0.0082	0.021	0.011
Cc1ccccc1CN1[C@@H](C(C)C)COCCS1(=O)=O	.	.	i	.	.	.	.	.	.	.	.
Cc1ccc2sc(NNC(=O)C3COc4ccccc4O3)nc2c1C (centres undefined)	-12	-1.4	.	19	6.5*	0.008	0.042*	0.032	0.017*	?	0.012*
O=C(c1cc(NC(=O)C23CC4CC(CC(C4)C2)C3)cc(NC(=O)C23CC4CC(CC(C4)C2)C3)c1)N1CCCCC1	22	-0.63	i	4	-0.41	.	.	.	.	.	.
COCCNc1nnnc2c1sc1nc(N3CCOCC3)c3c(c12)CCCC3	-2	0.69	i	.	-0.14	.	.	.	.	.	.
COc1ccc(N(C(C)C(=O)N2CCC(Cc3ccccc3)CC2)S(C)(=O)=O)cc1 (centres undefined)	-5	-1.2	i	.	-3.6*	?	0.0057	0.035	0.0043	0.015*	0.012
CC1/C(=N/O)CC(c2ccccc2)NC1c1ccccc1 (centres undefined)	3	0.49	i	23	0.15	.	.	.	.	.	.
COc1ccc(C(=O)NC(=S)Nc2ccccc2N2CCCCC2)cc1[N+](=O)[O-]	6	0.15	i	3	1.9	.	.	.	.	.	.
O=C(CCCCn1c(=O)[nH]c2ccccc2c1=O)N1CCN(c2cccc(C(F)(F)F)c2)CC1	-20	-1.8	i	10	-0.67	.	.	.	.	.	.
Cc1cccc(Nc2ccccc2C(=O)O)c1C	28	.	i	15	-0.75	.	.	.	.	.	.
O=C(CSc1nc2ccccc2[nH]1)Nc1ccccc1F	3	-1.1	.	8	-4.7*	0.0072	0.0039	0.032	0.0074	0.019	0.01
Cc1nn(-c2ccc(F)cc2)c(C)c1NS(=O)(=O)c1ccc2ccccc2c1	-16	.	.	3	-7.2*	0.0053	?	0.022*	0.007	?	0.011
O=C(NC1CCCC1)c1cc(COc2ccc3ncccc3c2)on1	.	.	i	.	0.39	.	.	.	.	.	.
O=c1ncc(F)c[nH]1	.	.	i	.	.	.	.	.	.	.	.
COc1cccc(CNc2cc(CSc3ccc(Cl)cc3)nc(C)n2)c1	4	-1.1	i	2	.	0.0074	0.0032*	0.03	?	0.018	0.0094
C/C(=N\NC(=S)Nc1cccc(C)c1)c1cc2ccccc2o1	-9	-0.036	i	.	26*	0.0064	0.077*	0.051*	0.038*	0.058*	0.041*
CCCCCCCCCCC(=O)NNC(=O)c1c(O)c2ccccc2n(CC)c1=O	-13	-1.1	i	.	5.2*	0.015	0.015*	0.031	0.0099*	0.019	0.012
COc1ccc(N2CCN(C(=O)Cn3cnc4c(cnn4-c4ccc(C)cc4)c3=O)CC2)cc1	-1	0.51	i	.	-0.088	.	.	.	.	.	.
CC(=O)c1ccc(NC(=O)c2ccc(S(=O)(=O)N3CCCC3)cc2)cc1	-14	.	i	17	0.43	.	.	.	.	.	.
CCOc1nc(S(=O)(=O)c2ccc(C)cc2)c(Cl)s1	6	.	i	4	-0.33	.	.	.	.	.	.
SMILES	Arbovirus inh	ROMK primary	HSV augment	Measles CPE	KCC2 mod	KCC2 secondary	KCC2 bumet counter	KCC2 secondary2	HEK293 Tl flux	KCC2 retest ouab	HEK293 Tl flux2
Cc1cc(C(C)(C)C)ccc1OCCCCN1CCCC1	-2	-1.4	i	4	0.32	.	.	.	.	.	.
OCCNc1nc(Nc2ccc(Br)cc2)nc2ccccc12	-27	0.04	i	.	-0.3	.	.	.	.	.	.
O=c1[nH]c2ccccc2nc1C(F)(F)F	.	.	i	.	-0.05	.	.	.	.	.	.
CCN(CC)c1ccc(/C=C(/C#N)c2nc3ccc(C)cc3[nH]2)c(OC(C)C)c1	-12	.	.	3	i	.	.	.	.	.	.
CC(C)C(CCNC(=O)CC(Cc1ccccc1)c1ccco1)c1ccco1 (centres undefined)	-10	.	i	24	-4.5*	?	0.005	?	?	0.016*	0.0095
CCOC(=O)c1c(C)[nH]c(N=Nc2ccccc2)c1C	2	.	i	5	5.2*	0.01	0.0097*	0.036	0.0091*	?	?
S=c1[nH]nc(COc2ccc(Cl)cc2)n1C1CCCCC1	11	-1.6	i	1	2.5*	0.0052	0.015*	0.033	0.012*	?	0.015*
O=C(CCCN1C(=O)c2cccc3cccc(c23)C1=O)NC1CCS(=O)(=O)C1 (centres undefined)	0	0.3	i	.	-0.021	.	.	.	.	.	.
c1ccc(CSc2nnc(NC3=NCCCCC3)s2)cc1	8	-0.58	i	9	.	0.0076	0.0052	0.028	0.0072	0.034*	0.01
O=C(Nc1ccc(Cl)cc1)c1cccnc1N1CCCCC1	-4	.	i	3	-0.59	.	.	.	.	.	.
O=C(CNC(=O)/C(=C\c1ccc(Br)cc1)NC(=O)c1ccccc1)OCc1ccccc1	11	.	i	2	-6.1*	0.0066	0.0046	0.021*	0.0077	0.012*	0.01

Screens (PubChem BioAssay)
